According to PubChem BioAssay (NCATS):
“And” between values parts separate entries of the source, which are not always exact repeats. Equal entries are not always repeated. Inconclusive results are not listed. The source made the active and inactive calls. Unless noted, calls follow the shape of the dose curve; as a rule, active = well fitted curve in the direction sought with a large enough effect; inconclusive = small, poorly fitted or top-dose-only effect, or another doubt; inactive = no such curve, though single readings can be large; an effect the other way counts as inactive or inconclusive.

Experiments:
[1] = qHTS for differential inhibitors of proliferation of Plasmodium falciparum line HB3 (AID 1886); conditions: Potency: Plasmodium falciparum HB3 proliferation inhibition;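 also: parasites grown with compound for 72 h before SYBR Green readout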; also: potency is read from the fitted curve at half-maximal effect
[2] = Validation screen for inhibitors of Lassa infection (AID 463096; calls by dose curve; also: % is scaled to controls: 0 for no effect and ±100 for the full control effect)
[3] = Quantitative high throughput screen for delayed death inhibitors of the malarial parasite plastid, 96 hour incubation (AID 488745); also: nearly all actives have a fitted effect of over 70% in size; also: potency is read from the fitted curve at half-maximal effect
Outline: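 P. falciparum carrying an integrated firefly luciferase reporter, grown in erythrocytes (2% hematocrit, 0.1% parasitemia final) in RPMI 1640/0.5% Albumax, was exposed to compound for 96 h (two generations) at 37 C, 5% CO2. Luminescence decrease indicated growth inhibition.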

[4] = biological target: M-phase phosphoprotein 8 (Homo sapiens) (UniProt Q99549); experiment: qHTS Validation Assay for Inhibitors for MPP8 Chromodomain Interactions with Methylated Histone Tails (AID 488949); also: nearly all actives have a fitted effect of over 55% in size; also: potency is read from the fitted curve at half-maximal effect
Outline: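 Disruption of the preformed MPP8–trimethyl-H3K9 peptide complex (both 50 nM, 30 min, RT) is measured after 30 min compound exposure, using AlphaScreen proximity beads; aurintricarboxylic acid titration serves as plate control.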

[5] = biological target: Thyrotropin receptor (Homo sapiens) (UniProt P16473); experiment: qHTS Assay for Antagonists of the Thyroid Stimulating Hormone Receptor (AID 488980); also: 0% is about no effect
Outline: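 Cells expressing human TSHR (HEK293) are dispensed in HBSS/HEPES containing 70 uM RO 20-1724, compound is added, then TSH at EC80 (4 nM final). Antibody in lysis buffer follows, 30 minutes at room temperature before HTRF detection.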

[6] = biological target: Thyrotropin-releasing hormone receptor (Homo sapiens) (UniProt P34981); experiment: qHTS for Small Molecule Agonists and Allosteric Enhancers of Human TRH Receptor: Validation Screen for Agonists (AID 493127;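 active = calcium activation more than 3 SD above the typical response in the agonist read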;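 also: intracellular calcium rise by fluo-8 fluorescence before TRH EC20 addition; 0% is about no effect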); conditions: TRH receptor agonist cell assay; at 2 µM; hits give high values
Outline: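 TRHR-expressing cells were plated overnight in serum-containing medium, then loaded with fluo-8 calcium dye at room temperature for 30 min–1.5 h. After a 10 s baseline, compound was pin-transferred and calcium fluorescence (ex 480/em 530) read kinetically for agonist response.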

[7] = biological target: Galactokinase (Homo sapiens) (UniProt P51570); experiment: qHTS Validation Assay for Inhibitors of Human Galactokinase (GALK) (AID 493189); also: 0% is about no effect
Outline: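 Compounds were pin-transferred into ATP buffer, then GALK-galactose mix was added (final 5 nM enzyme, 100 uM galactose, 35 uM ATP). After 1 h at room temperature, remaining ATP was measured luminescently.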

[8] = Validation screen for small molecules that induce DNA re-replication in SW480 colon adenocarcinoma cells (AID 504364); also: 0% is about no effect
Outline: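 SW480 cells seeded at 250 per well were exposed to compound or DMSO for 48 hr at 37 C, 5% CO2, then stained with Hoechst for 40 min. DNA content per nucleus was imaged (405 nm ex, 500-530 nm em).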

[9] = Cell Viability - HepG2 (AID 433; calls by dose curve;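 also: potency is read from the fitted curve at half-maximal effect; potency for ATP loss meaning cytotoxicity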); conditions: qHTS
Outline: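 Cytotoxicity is scored as loss of intracellular ATP in HepG2 cells exposed to compounds for 40 h. Concentration-response curves, normalized to DMSO and 100 uM tamoxifen, give AC50 values.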

[10] = Cell Viability - HUV-EC-C (AID 542); also: % is scaled to controls: 0 for no effect and ±100 for the full control effect; nearly all actives have a fitted effect of over 35% in size
Outline: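 HUV-EC-C normal human vascular endothelial cells, 1000 cells/well, pre-incubated 5 hr at 37 °C, then exposed to compounds for 40 hr at 37 °C in complete medium. Viability measured as intracellular ATP by CellTiter-Glo luminescence; AC50 from Hill fits.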

[11] = Cell Viability - Renal Proximal Tubule (AID 545); conditions: renal proximal tubule cells viability; at 91.7 µM (top of the series), primary cells of rat origin unless noted;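 also: 0% = DMSO only and -100% = 100 µM tamoxifen; nearly all actives have a fitted effect of over 40% in size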
Outline: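 Cytotoxicity is scored as a concentration-dependent drop in cellular ATP in primary rat renal proximal tubule cells exposed for 40 hr. AC50 derives from Hill modelling.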

[12] = Cellular Toxicity (caspase-3) HUV-EC-C (AID 656);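 also: 0% = DMSO basal and 100% = 100 µM tamoxifen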
Outline: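 Read-out: luminescence proportional to caspase 3/7 activity, measured 20 min after adding Caspase-Glo 3/7 reagent. Cells (HUV-EC-C) had received compound for 16 hr at 37°C. Increases relative to DMSO and 100 uM tamoxifen gave concentration-response AC50 values.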

[13] = Cellular Toxicity (caspase-3) BJ (AID 658)
Outline: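 Luminescent aminoluciferin-substrate cleavage reports caspase 3/7 activity in normal human BJ fibroblasts after 16 hr compound exposure at 37 °C. Normalized to DMSO (basal) and 10 uM staurosporine (100%); AC50 from Hill fit of concentration-response.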

[14] = Cellular Toxicity (caspase-3) MRC-5 (AID 659)
Outline: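 Luminescence from caspase-cleaved aminoluciferin substrate (Caspase-Glo 3/7, 1 hr RT) reports caspase 3/7 activity in MRC-5 lung fibroblasts after 16 hr compound exposure. Normalized to DMSO basal and 10 uM staurosporine as 100%; AC50 from Hill fits.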

[15] = Cellular Toxicity (caspase-3) Mesangial (AID 660);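 also: cells exposed to compound for 16 h before the caspase read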
Outline: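 Human renal glomerular mesangial cells (1000/well) were treated with compounds for 16 h at 37 °C in complete medium, then caspase 3/7 activity was read by Caspase-Glo luminescence. Data were normalized to DMSO and 100 uM tamoxifen; AC50 from Hill fits.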

[16] = Cellular Toxicity (caspase-3) H-4-II-E (AID 663);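 also: cells exposed to compound for 16 hr before readout; 0% = DMSO basal and 100% = 100 µM tamoxifen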
Outline: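 Luminescence from caspase-cleaved aminoluciferin substrate, read 20 min after reagent addition, reports caspase 3/7 activation in rat H-4-II-E cells after 16 hr compound exposure. Normalized to DMSO (basal) and 100 uM tamoxifen (100%); AC50 from Hill fits.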

[17] = Cellular Toxicity (caspase-3) N2a (AID 665); conditions: N2a cells, luminescence, normalized: DMSO 0%, 10 µM staurosporine 100%; at 92.2 µM (top of the series);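 also: compound exposure lasted 16 h at 37 °C before readout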
Outline: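 Mouse N2a neuroblastoma cells (1500/well) were treated with compounds for 16 h at 37 °C, then caspase-3/7 activity was read by Caspase-Glo luminescence after 1 h at room temperature. Data were normalized to DMSO and 10 uM staurosporine; AC50 from Hill fits.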

[18] = qHTS Assay for Identification of Small Molecule Inducers of Hypoxia Response (AID 2120; active = well fitted curve in the direction sought with a large enough effect in the signal ratio, with a control signal flat, not every such curve was filed as active; the % refers to the signal ratio; also: 0% is about no effect)
Outline: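 HRE-beta-lactamase reporter in CellSensor HRE-bla ME-180 cells, 2500 cells/well in Opti-MEM with 0.5% dialyzed FBS; compounds tested as titration series, 17 h at 37 degrees C. CCF4 substrate 2.5 h at room temperature; AC50 from 460/530 nm ratio.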

[19] = qHTS assay for small molecule agonists of the antioxidant response element (ARE) signaling pathway measured by Nrf2-dependant transcriptional activity - cell viability counter screen (AID 720653; active = well fitted curve in the direction sought with a large enough effect in the repeat runs; an effect the other way counts as inactive or inconclusive; also: % is scaled to controls: 0 for no effect and ±100 for the full control effect); conditions: ARE-bla HepG2 viability, CellTiter-Glo ATP luminescence, 16 h; hits give low values
Outline: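 ARE-bla HepG2 cells (2,000/well) rested 5 hrs at 37C/5% CO2, then exposed to compounds in DMSO for 16 hrs. Viability was read in the same wells as intracellular ATP by luminescence, 30 min at room temperature after reagent addition.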

[20] = qHTS assay for cell viability of HEK293 cells (AID 743288); conditions: ATP luminescence (CellTiter-Glo), 18 h; max response: hits give low values; also: % is scaled to controls: 0 for no effect and ±100 for the full control effect; nearly all actives have a fitted effect of over 50% in size
Outline: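 The Tox21 protocol used parental HEK293 cells treated for 18 h at 37 C with compounds delivered by pintool; ATP-coupled luminescence after 30 min at room temperature gave viability.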

M-phase phosphoprotein 8 (Homo sapiens), sequence (Q99549 whole entry, looked up): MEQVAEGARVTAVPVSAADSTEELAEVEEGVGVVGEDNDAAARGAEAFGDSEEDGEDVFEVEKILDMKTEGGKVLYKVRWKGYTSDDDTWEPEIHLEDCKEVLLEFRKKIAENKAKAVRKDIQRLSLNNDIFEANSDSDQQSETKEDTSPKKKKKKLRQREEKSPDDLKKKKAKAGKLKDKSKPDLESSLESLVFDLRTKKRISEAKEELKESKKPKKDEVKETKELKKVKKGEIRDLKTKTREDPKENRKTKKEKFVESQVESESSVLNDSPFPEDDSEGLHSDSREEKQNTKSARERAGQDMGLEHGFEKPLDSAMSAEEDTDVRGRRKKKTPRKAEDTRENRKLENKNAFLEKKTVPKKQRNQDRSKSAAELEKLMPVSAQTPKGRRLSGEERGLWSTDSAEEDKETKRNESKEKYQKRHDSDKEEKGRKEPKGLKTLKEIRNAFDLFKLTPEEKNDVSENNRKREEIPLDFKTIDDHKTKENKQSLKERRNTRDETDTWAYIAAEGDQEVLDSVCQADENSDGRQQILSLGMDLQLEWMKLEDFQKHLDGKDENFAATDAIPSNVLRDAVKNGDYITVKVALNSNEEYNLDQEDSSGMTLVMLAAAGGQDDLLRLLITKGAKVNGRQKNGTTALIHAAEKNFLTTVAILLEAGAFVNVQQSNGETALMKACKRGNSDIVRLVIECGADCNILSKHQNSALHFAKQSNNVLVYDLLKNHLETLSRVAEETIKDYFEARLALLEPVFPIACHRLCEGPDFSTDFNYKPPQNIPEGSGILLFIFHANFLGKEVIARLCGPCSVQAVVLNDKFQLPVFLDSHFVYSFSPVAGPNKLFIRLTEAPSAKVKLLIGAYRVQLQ
Galactokinase (Homo sapiens), sequence (P51570 whole entry, looked up): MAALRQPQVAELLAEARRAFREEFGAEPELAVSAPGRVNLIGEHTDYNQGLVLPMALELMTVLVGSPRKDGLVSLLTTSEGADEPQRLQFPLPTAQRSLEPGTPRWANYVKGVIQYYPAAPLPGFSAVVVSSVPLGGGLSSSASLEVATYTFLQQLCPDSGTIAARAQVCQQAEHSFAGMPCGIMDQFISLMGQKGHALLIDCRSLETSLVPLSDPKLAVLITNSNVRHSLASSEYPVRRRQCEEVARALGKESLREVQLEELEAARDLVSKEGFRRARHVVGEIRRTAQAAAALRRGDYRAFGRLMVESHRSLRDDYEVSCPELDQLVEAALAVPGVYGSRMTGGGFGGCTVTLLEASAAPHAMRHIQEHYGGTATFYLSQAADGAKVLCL
Thyrotropin receptor (Homo sapiens), sequence (P16473 whole entry, looked up): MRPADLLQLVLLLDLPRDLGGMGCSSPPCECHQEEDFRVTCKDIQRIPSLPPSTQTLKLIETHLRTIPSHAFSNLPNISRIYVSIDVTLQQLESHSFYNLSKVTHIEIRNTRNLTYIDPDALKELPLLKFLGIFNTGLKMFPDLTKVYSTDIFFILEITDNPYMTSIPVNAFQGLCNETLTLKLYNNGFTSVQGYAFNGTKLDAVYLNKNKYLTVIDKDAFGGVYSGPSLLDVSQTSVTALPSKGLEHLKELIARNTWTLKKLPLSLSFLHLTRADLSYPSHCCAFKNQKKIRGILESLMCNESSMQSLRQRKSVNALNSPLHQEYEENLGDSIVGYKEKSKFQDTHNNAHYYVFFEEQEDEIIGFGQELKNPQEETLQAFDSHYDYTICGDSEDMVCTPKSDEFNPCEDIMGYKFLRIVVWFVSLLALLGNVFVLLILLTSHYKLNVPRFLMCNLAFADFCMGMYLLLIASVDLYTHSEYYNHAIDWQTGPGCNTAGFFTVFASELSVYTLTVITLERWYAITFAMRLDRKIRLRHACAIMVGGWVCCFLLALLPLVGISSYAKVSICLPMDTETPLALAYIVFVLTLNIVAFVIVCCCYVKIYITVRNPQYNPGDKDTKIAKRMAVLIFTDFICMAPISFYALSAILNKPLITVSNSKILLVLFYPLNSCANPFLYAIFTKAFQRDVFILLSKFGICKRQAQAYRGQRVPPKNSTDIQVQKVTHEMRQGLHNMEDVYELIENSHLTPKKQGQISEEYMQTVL
Thyrotropin-releasing hormone receptor (Homo sapiens), sequence (P34981 whole entry, looked up): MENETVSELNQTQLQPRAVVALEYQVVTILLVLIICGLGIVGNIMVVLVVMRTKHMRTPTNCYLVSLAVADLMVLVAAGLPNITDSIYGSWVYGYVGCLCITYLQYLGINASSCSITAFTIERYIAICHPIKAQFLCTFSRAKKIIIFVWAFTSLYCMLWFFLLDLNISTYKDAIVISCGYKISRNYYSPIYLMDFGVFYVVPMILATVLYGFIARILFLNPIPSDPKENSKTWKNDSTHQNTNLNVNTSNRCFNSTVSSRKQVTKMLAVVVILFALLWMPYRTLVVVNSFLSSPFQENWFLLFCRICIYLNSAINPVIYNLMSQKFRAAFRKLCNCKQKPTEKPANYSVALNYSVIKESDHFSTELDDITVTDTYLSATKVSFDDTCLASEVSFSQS

C[C@]12CC[C@H](O)CC1=CCC1C2CC[C@]2(C)C(=O)CC[C@@H]12 (some centres not stated)
inactive: Potency [1] | Potency [2] | Potency [3] | Potency [4] | outcome [5] | activation [6] 0.438% | outcome [7] | outcome [8]

CCCC[N+]1(C)C2CC(OC(=O)C(CO)c3ccccc3)CC1C1OC12 (configuration not stated)
inactive: Potency [1] | Potency [2] | Potency [3] | Potency [4] | outcome [5] | activation [6] -0.438% | outcome [7] | outcome [8]

O=C(OC1CCN(CCCl)CC1)C(c1ccccc1)c1ccccc1
active: Potency [1] 11.2 µM
inactive: Potency [2] | Potency [4] | outcome [5] | activation [6] -9.25% | outcome [7] | outcome [8]

CC(C)[C@@]1(NC(=O)[C@@H]2C[C@@H]3c4cccc5[nH]cc(c45)C[C@H]3N(C)C2)O[C@@]2(O)C3CCCN3C(=O)[C@H](Cc3ccccc3)N2C1=O (some centres not stated)
active: Potency [1] 0.891 µM | Potency [3] 1.47 µM
inactive: outcome [5] | activation [6] 0.125% | outcome [7]

C[N+]1(C)C2CC(OC(=O)C(CO)c3ccccc3)CC1C1OC12 (configuration not stated)
inactive: Potency [1] | Potency [2] | Potency [3] | Potency [4] | outcome [5] | outcome [7] | outcome [8]

C#CCN(C)C(C)Cc1ccccc1 (configuration not stated)
inactive: Potency [1] | Potency [2] | Potency [3] | Potency [4] | outcome [5] | activation [6] -5.25% | outcome [7] | outcome [8]

CCCN1CCc2cccc3c2C1Cc1ccc(O)c(O)c1-3 (configuration not stated)
inactive: Potency [2] | outcome [5] | activation [6] 1.44% | outcome [7] | outcome [8]
active: Potency [1] 2 µM | Potency [3] 2.94 µM | Potency [4] 20 µM

CC(C)C[C@H]1C(=O)N2CCCC2[C@]2(O)O[C@](NC(=O)[C@@H]3C=C4c5cccc6[nH]c(Br)c(c56)C[C@H]4N(C)C3)(C(C)C)C(=O)N12 (some centres not stated)
inactive: Potency [2]
active: Potency [1] 1.58 µM

ClC1=C(Cl)C2(Cl)C3C4C=CC(C4)C3C1(Cl)C2(Cl)Cl (configuration not stated)
inactive: Potency [9] > 92 µM | Potency [10] | activity change, negative = cytotoxicity [11] 4.94% [at 91.7 µM] | outcome [12] | outcome [13] | outcome [14] | outcome [15] | outcome [16] | caspase-3 activation [17] 2.47% | outcome [18] | max response [19] -5% | max response [20] -24.9%

c1ccc(N=Nc2ccccc2)cc1
inactive: Potency [9] > 92 µM | Potency [10] | activity change, negative = cytotoxicity [11] -6.36% | outcome [12] | outcome [13] | outcome [14] | outcome [15] | outcome [16] | caspase-3 activation [17] -2.4% | outcome [18] | max response [19] -6.06% and -16.5% | max response [20] 1.24% and -11.6%

COc1cc(C=C(C#N)C#N)cc(O)c1O
inactive: Potency [2] | Potency [3] | outcome [5] | activation [6] 2.88% | outcome [7] | outcome [8]
active: Potency [4] 39.8 µM

C=CCN1CC[C@@]2(C)c3cc(O)ccc3CC1[C@@H]2C
inactive: Potency [2] | Potency [3] | Potency [4] | outcome [5] | activation [6] 1.19% | outcome [7] | outcome [8]

CCNc1nc(Cl)nc(NC(C)C)n1
inactive: Potency [9] > 92 µM | Potency [10] | activity change, negative = cytotoxicity [11] -6.93% [at 91.7 µM] | outcome [12] | outcome [13] | outcome [14] | outcome [15] | outcome [16] | caspase-3 activation [17] -0.492% | outcome [18] | max response [19] 5.56% and -9% | max response [20] 2.61% and -2.5%

CCCN1CCC[C@@H]2Cc3n[nH]cc3C[C@H]21
inactive: Potency [1] | Potency [2] | Potency [3] | Potency [4] | outcome [5] | activation [6] 1.12% | outcome [7] | outcome [8]

C=CCc1ccc2c(c1)OCO2
inactive: Potency [9] > 92 µM | Potency [10] | activity change, negative = cytotoxicity [11] 1.52% [at 91.7 µM] | outcome [12] | outcome [13] | outcome [14] | outcome [15] | outcome [16] | caspase-3 activation [17] -4.3% | outcome [18] | max response [19] -4.7% | max response [20] -8.48%

COC(=O)NC(=S)Nc1ccccc1NC(=S)NC(=O)OC
inactive: Potency [9] > 92 µM | Potency [10] | activity change, negative = cytotoxicity [11] -14.2% | outcome [12] | outcome [13] | outcome [14] | outcome [15] | outcome [16] | caspase-3 activation [17] 0.433% | outcome [18] | max response [19] -1.18% and 2.94% | max response [20] 1.27% and -9.9%

CCN1C[C@]2(C)CC[C@H](O)[C@@]34[C@@H]5C[C@@H]6[C@@H](OC)C[C@@](O)(C5[C@H]6O)[C@@H](C[C@@H]23)[C@@H]14
inactive: Potency [1] | Potency [2] | Potency [3] | Potency [4] | outcome [5] | activation [6] 0.875% | outcome [7] | outcome [8]

O=S1OCC2C(CO1)C1(Cl)C(Cl)=C(Cl)C2(Cl)C1(Cl)Cl (configuration not stated)
inactive: Potency [9] > 92 µM | Potency [10] | activity change, negative = cytotoxicity [11] -22.1% [at 91.7 µM] | outcome [12] | outcome [13] | outcome [14] | outcome [15] | outcome [16] | caspase-3 activation [17] 12.4% | outcome [18] | max response [19] 13.3% | max response [20] -13.5%

NCC#Cc1ccccc1
inactive: Potency [1] | Potency [2] | Potency [3] | Potency [4] | outcome [5] | activation [6] 1.69% | outcome [7]
